Bioassay records from PubChem.
BAZ2B block: qHTS Assay for Inhibitors of BAZ2B | Bromodomain adjacent to zinc finger domain protein 2B (Homo sapiens), Q9UIF8 | Potency, µM (doses to about 114 µM), actives largely listed as inhibitors | AID 504333, 2011 | AlphaScreen BAZ2B-H3K14Ac peptide displacement | 360,000 tested, 4.4% active; note: nearly all actives have a fitted effect of over 60% in size
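AlphaScreen luminescence quantifies BAZ2B engagement of H3K14Ac peptide; the protein and biotinylated peptide are both at 50 nM final, buffer PBS pH 7.4 with 0.01% Tween-20, all steps at room temperature.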
L3MBTL1 block: qHTS Assay for the Inhibitors of L3MBTL1; Lethal(3)malignant brain tumor-like protein 1 (Homo sapiens), Q9Y468; AlphaScreen L3MBTL1–H3K9me1 peptide binding; Potency, µM (series often up to 57.1 µM), most hits filed as inhibitors; 230,000 tested, 0.66% active; AID 485360, 2010; note: nearly all actives have a fitted effect of over 60% in size
Target sequence (Q9Y468 whole entry, looked up): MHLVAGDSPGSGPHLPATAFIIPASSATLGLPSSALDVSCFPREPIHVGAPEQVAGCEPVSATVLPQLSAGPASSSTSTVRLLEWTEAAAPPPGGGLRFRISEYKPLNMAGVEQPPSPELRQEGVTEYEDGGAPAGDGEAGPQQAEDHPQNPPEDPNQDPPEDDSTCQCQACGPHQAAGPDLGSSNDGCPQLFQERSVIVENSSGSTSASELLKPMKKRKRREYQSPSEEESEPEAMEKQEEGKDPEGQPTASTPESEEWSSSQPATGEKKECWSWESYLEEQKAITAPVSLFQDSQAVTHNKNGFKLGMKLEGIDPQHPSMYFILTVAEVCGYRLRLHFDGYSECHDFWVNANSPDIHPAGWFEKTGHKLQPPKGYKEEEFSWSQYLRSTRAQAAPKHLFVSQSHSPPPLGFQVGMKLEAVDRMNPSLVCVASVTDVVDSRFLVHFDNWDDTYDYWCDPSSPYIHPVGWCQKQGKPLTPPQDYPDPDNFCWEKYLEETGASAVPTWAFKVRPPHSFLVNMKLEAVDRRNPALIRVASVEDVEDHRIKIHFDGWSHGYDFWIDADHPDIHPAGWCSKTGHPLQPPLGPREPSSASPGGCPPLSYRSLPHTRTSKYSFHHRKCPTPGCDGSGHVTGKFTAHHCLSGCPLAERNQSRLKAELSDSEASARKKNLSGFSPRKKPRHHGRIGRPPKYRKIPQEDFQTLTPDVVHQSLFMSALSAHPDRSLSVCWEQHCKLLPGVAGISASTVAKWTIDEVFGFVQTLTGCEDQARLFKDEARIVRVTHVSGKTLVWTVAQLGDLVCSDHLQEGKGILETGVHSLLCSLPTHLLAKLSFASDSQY
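Displacement of a biotinylated histone H3(1-15) peptide monomethylated at Lys9 (75 nM) from L3MBTL1 (50 nM) was measured by AlphaScreen after a 30 min room-temperature compound incubation; cefsulodin titration served as intraplate control.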
JMJD2A Tudor: qHTS Assay for Inhibitors of JMJD2A-Tudor Domain; Lysine-specific demethylase 4A (Homo sapiens), O75164; AlphaScreen JMJD2A-Tudor / H3K4me3 peptide binding; Potency, µM (top dose mostly 114 µM), actives largely listed as inhibitors; 390,000 tested, 4.4% active; AID 504339, 2011; note: nearly all actives have a fitted effect of over 50% in size
HP1b chromo inh: HTS for Inhibitors of HP1-beta Chromodomain Interactions with Methylated Histone Tails; Chromobox protein homolog 1 (Homo sapiens), P83916; AlphaScreen HP1-beta / biotin-H3K9me3 peptide binding; Potency, µM (top dose mostly 114 µM), usual class: inhibitors; 390,000 tested, 0.56% active; note: nearly all actives have a fitted effect of over 70% in size
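Compound inhibition of the preformed complex between 50 nM HP1-beta and 50 nM biotinylated H3K9me3 peptide was read by AlphaScreen. Buffer was PBS pH 7.4 with 0.01% Tween-20. Incubations ran 30 min at room temperature, with 10 ug/mL donor/acceptor beads.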
G9a block: qHTS Assay for Inhibitors of Histone Lysine Methyltransferase G9a; Histone-lysine N-methyltransferase EHMT2 (Homo sapiens), Q96KQ7; 350,000 tested, 8.8% active; Potency, µM (top dose mostly 102 µM), usual class: inhibitors; G9a H3K9 monomethylation, AlphaScreen, 2 h; AID 504332, 2011; note: nearly all actives have a fitted effect of over 75% in size
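Enzyme 20 nM + cpd, 15 min RT; add b-H3K9 pep 500 nM / SAM 20 uM; 2 h RT; anti-H3K9me1 Ab 0.5 ug/mL + SA donor / anti-rabbit acceptor beads 20 ug/mL each, 10 min; AlphaScreen read.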
Numbers stand for hits; – = inactive; ? = inconclusive; · = not tested or not shown; [ ] = remark or other dose. Compounds with a hit are over-represented: about 11% of the library has one in this group of screens. Calls come from the whole dose curve; as a rule, active = well fitted inhibition curve with a large enough effect; inconclusive = small, poorly fitted or top-dose-only effect; inactive = no such curve, though single readings can be large or run the other way.

SMILES	BAZ2B block	L3MBTL1 block	JMJD2A Tudor	HP1b chromo inh	G9a block
Cc1cc(/C=C2\SC(=S)NC2=O)c(C)n1-c1cccc(O)c1	50µM	–	–[11.4 µM]	?	40µM
O=C(O)c1ccc(NC(=S)NC(=O)c2ccc(-c3ccc(Br)cc3)o2)cc1	39.8µM	·	15.8µM	56.2µM	39.8µM
COc1ccc(C(=O)c2c(C(F)(F)F)oc3c2C(=O)c2ccccc2C3=O)cc1	7.9µM	·	?	?	7.9µM
Cc1ccoc1C(=O)NCCNc1ccc(Cl)cc1[N+](=O)[O-]	45µM	–	?	?	18µM
COC(=O)c1ccc(CNC(=O)COC(=O)c2cc(Cl)nc(Cl)c2)cc1	–	–	–	–	50µM
O=C(O)/C=C/C(=O)c1ccc2c(c1)NC(=O)CO2	–	–	–	–	3.16µM
COc1ccc(CNC(=O)CSc2ncc3c(n2)-c2ccc(Cl)cc2N(Cc2ccccc2)S3(=O)=O)cc1	–	·	–	–	–
CN(CCOc1ccc(Cl)cc1)C(=O)CNS(=O)(=O)c1ccc(N(C)C)c([N+](=O)[O-])c1	?	–	?	–	39.8µM
CCOc1cc(CN2CCN(c3ccc(C(C)=O)cc3)CC2)ccc1OC	56µM	–	1.4µM	?	32µM
COc1cccc(N(C(=O)c2snc(C(N)=O)c2N)C(C(=O)NCC2CCCO2)c2cccs2)c1 (stereo unspecified)	–	·	–	–	35.5µM
O=C(NCc1cccc(F)c1)c1ccccc1NC(=O)c1nsc2ccccc12	–	·	–	–	–
COc1ccc(CCNC(=O)Cn2c(=O)n(-c3cc(OC)c(OC)c(OC)c3)c(=O)c3ccccc32)cc1OC	–	·	–	–	–
CN(C)C(CNC(C(=O)Nc1ccc([N+](=O)[O-])cc1Br)c1ccccc1)c1ccccc1 (stereo unspecified)	·	–	35µM	?	?
NC(=S)n1[nH]c(-c2ccc([N+](=O)[O-])cc2)c(N=Nc2ccc(Cl)cc2)c1=O	5.6µM	?	63µM	–	45µM
CSc1nc(-c2ccco2)nn1C(=O)c1ccc(Cl)cc1	–	·	·	·	79µM
CCOC(=O)c1c[nH]n(-c2ccccc2)c1=O	–	·	–	–	–
CCOC(=O)C1CCN(S(=O)(=O)c2ccc(CC)cc2)CC1	–	–	40µM	–	–
Cc1cc(C)c2c(=O)cc(C(=O)Nc3sc4c(c3C#N)CCCC4)oc2c1	–	·	–	–	–
CC(c1n[nH]c(=S)n1-c1ccccc1)N1CCCCC1 (stereo unspecified)	–	–	7.08µM	–	17.8µM
Clc1cccc(-c2ccc(CNCCSc3nnnn3-c3ccccc3)o2)c1	?	·	–	–	?
Cc1ccc2nc(-c3ccc(C)o3)c(Nc3ccc(Cl)cc3)n2c1	·	·	–	–	·
O=C(CSc1ncn[nH]1)Nc1ccccc1C(=O)O	–	–	–	–	–
Cc1ccc(Cl)cc1N1CCN(CCCNc2ncnc3onc(-c4ccc(F)cc4)c23)CC1	–	·	–	–	?
O=C1C=C(c2ccc(C(=O)O)c(Cl)c2)C[C@@H](c2ccc3c(c2)OCO3)C1	·	–	70.8µM	–	·
CC(C)c1ccc(OCc2cc(=O)n3c(-c4ccccc4)csc3n2)cc1	–	·	–	–	–
SMILES	BAZ2B block	L3MBTL1 block	JMJD2A Tudor	HP1b chromo inh	G9a block
CCN(c1ccccc1)S(=O)(=O)c1cccc(C(=O)NCc2ccncc2)c1	–	–	–	–	–[0.501 µM]
COc1ccc(CNCCSc2nnnn2-c2ccccc2)cc1	?	·	–	–	–
CC(=O)Nc1ccc(Nc2ccc3c4c(cc(=O)n3C)-c3ccccc3C(=O)c24)cc1	?	–	–	–	?
CCCCOc1ccccc1NC(=O)CC1Sc2ccccc2NC1=O (stereo unspecified)	–	·	–	–	–
CCCCN(C)S(=O)(=O)c1cc(-c2cc(C)no2)ccc1C	–	·	–	–	–
N#CC1=C(N)C(C#N)(C#N)C(c2cccnc2)C2CC(c3ccccc3)CC=C12 (stereo unspecified)	–	–	–	–	·
O=C(c1cccc(F)c1)N1CCC(N2CCCCCC2)CC1	56µM	·	2.2µM	?	22µM
COc1cccc(-c2nc(CS(=O)CC(=O)NCc3ccc4c(c3)OCO4)c(C)o2)c1 (stereo unspecified)	–	·	–	–	50µM
CC(=O)c1cccc(OCC(=O)Nc2cccc(C(=O)Nc3c(C)n(C)n(-c4ccccc4)c3=O)c2)c1	–	–	–	–	–[2.33 µM]
O=C(NC(=S)N1CCN(Cc2ccc3c(c2)OCO3)CC1)c1cccc(Br)c1	25.1µM	?	?	–	–
Oc1cc2c(cc1CN1CCc3ccccc3C1)OCO2	–	·	?	–	20µM
Cc1cccc(C)c1NC(=O)Cn1c(=O)n(Cc2ccco2)c(=O)c2ccc(C(=O)NC3CCCC3)cc21	·	·	–	–	–
CSc1ccccc1C(=O)NCc1ccccc1C	–	–	–	–	?
O=[N+]([O-])c1ccc(NN=Cc2ccc(O)cc2O)nc1	·	·	–	–	·
COc1ccc(/C(C)=N/NC(=O)c2ccncc2)cc1[N+](=O)[O-]	–	–	–	–	–
O=C(CSc1nnc(SCc2ccccc2)s1)N/N=C/C=C\c1ccco1	14.1µM	12.6µM	12.6µM	?	10µM
Oc1ccc(Cl)cc1CNc1cnc2ccccc2c1	–	–	–	–	?
Cc1ccc(NC(=S)N/N=C/c2ccc(Cl)c([N+](=O)[O-])c2)cc1	–	·	–	–	–
COc1ccc(N(CC(=O)Nc2ccc(C)c(C)c2)S(=O)(=O)c2ccc(C)cc2)cc1OC	–	·	–	–	–
COc1ccc(C(=O)/C(=C/O)N=Nc2ccc(F)cc2)cc1	31.6µM	?	56.2µM	–	?
CC(c1nc2ccccc2n1Cc1ccccc1)N1CCCCC1 (stereo unspecified)	–	·	–	–	–
COc1ccc(N2CCN(Cc3nc4c(c(=O)[nH]c(=O)n4C)n3Cc3ccccc3)CC2)cc1	–	·	–	–	–
COc1ccc(NC(=O)Nc2ccc3c(c2)OCO3)c(C)c1	–	·	–	–	·
S=C(Nc1ccccc1)N1N=C(c2cccs2)CC1c1cccs1 (stereo unspecified)	–	–	20µM	–	·
COc1ccccc1C=NN=Cc1ccccc1OC	·	·	?	–	·
Brc1ccc(C2Nc3cccc4cccc(c34)N2)s1	?	–	–	?	25µM
Cc1cc(/C=C2/C(=O)NN(c3ccccc3)C2=O)c(C)n1-c1cccc(O)c1	?	?	–	–	22µM
COc1cccc(C(=O)NCCS(=O)(=O)N2CCc3ccccc3C2)c1	–	–	–	–	–
Cc1ccc(N2CC(NC(=O)C3CCCCC3)CC2=O)cc1C (stereo unspecified)	–	·	–	–	–
